# Rows were chosen to be rich in hits. Some 21% of all compounds tested hit in one or more screens of this group.
# Shiga inhibitor: inhibitors of Shiga toxin in Vero cells. Vero cells, Shiga toxin protein synthesis inhibition reporter. inhibition, % at 38.7 µM. hit rate 9.2% among 290,000. AID 2315; in the data active = inhibition mostly above about 28%, no sharp cut-off; inactive = mostly below about 43%
# Cycloheximide cs: counter-screen for Shiga toxin inhibitors: cycloheximide protein synthesis inhibition. cell reporter, cycloheximide protein synthesis inhibition counterscreen. max response, %. hit rate 12% among 300,000. AID 2314; in the data active = max response mostly above about 13%, no sharp cut-off; inactive = mostly below about 14%; note: read at 38.3 µM for the half of the compounds with a filed dose
# Pf growth 96h: P. falciparum growth inhibition at 96 hour, primary screen for plastid delayed-death inhibitors; P. falciparum luciferase reporter growth, 96 h; Potency, µM (titrated, usually from 28.7 µM), hits mostly inhibitors; AID 504834; hit rate 6.9% among 320,000
#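 Compounds incubated with erythrocytes infected by luciferase-expressing P. falciparum (2% hematocrit, 0.05% parasitemia final) for 96 hours, 37 C in 5% CO2. Growth inhibition scored as decreased luciferase luminescence.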
# NS1 inh: inhibitors of influenza NS1 protein function; Potency, µM (top dose mostly 46.1 µM); hit rate 0.4% among 270,000; calls by dose curve; note: actives are rising curves; nearly all actives have a fitted effect of over 50% in size
#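 OD600 was taken as the measure of yeast growth restored by compound in an NS1-expressing S. cerevisiae strain. Cells had been washed out of glucose medium and diluted 1:100 into galactose -URA medium, pH 6.0.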
# Pf growth 48h: inhibits P. falciparum growth in the first generation, 48 h. Potency, µM (titrated, usually from 28.7 µM), hits mostly inhibitors. hit rate 5.9% among 310,000. P. falciparum luciferase growth in erythrocytes, 48 h
#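 Growth was read as firefly luciferase luminescence after a 48 h, 37 C, 5% CO2 exposure of compounds to reporter-bearing P. falciparum cultures (0.1% parasitemia, 2% hematocrit final) in Albumax-supplemented RPMI 1640.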
# Sm TGR block: blocks Schistosoma mansoni thioredoxin glutathione reductase | purified TGR, DTNB reduction, TNB absorbance 405 nm | Potency, µM (titrated, usually from 114 µM), most hits filed as inhibitors | Q962Y6 | AID 485364 | hit rate 3% among 360,000; note: nearly all actives have a fitted effect of over 60% in size
#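 Kinetic colorimetric format: TGR-catalysed, NADPH-driven DTNB reduction monitored via TNB absorbance. Enzyme dispensed at 20 nM; compound exposure 15 min at room temperature before reaction start.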
# Hits are given with their value; - = inactive; ? = inconclusive; . = no result given; [ ] = dose if it differs, or a comment. Unless noted, calls come from the whole dose curve; as a rule, active = well fitted curve in the direction sought with a large enough effect; inconclusive = small, poorly fitted or top-dose-only effect, or another doubt; inactive = no such curve, though single readings can be large; an effect the other way counts as inactive or inconclusive.
SMILES,Shiga inhibitor,Cycloheximide cs,Pf growth 96h,NS1 inh,Pf growth 48h,Sm TGR block
COc1ccc(-n2c(-c3ccc(Cl)cc3)c[n+]3c2CCCCC3)cc1,-,-,0.465µM,-,1.04µM,-
Cc1ccc(S(=O)(=O)NCCC(c2ccccc2)c2ccco2)cc1 (stereo unspecified),-,-,-,-,-,-
CCCCCC(=O)N/N=C(\C)c1ccc(N2CCCCC2)cc1,58,48,?,-,-,-
CC(=O)N1N=C(c2cccs2)CC1c1ccc(Br)cc1 (stereo unspecified),-,31.7,-,-,-[0.00184 µM],-
O=C(CSc1ccc2nc(-c3ccccc3)cn2n1)NCC1CCCO1 (stereo unspecified),69.9,22.8,5.22µM,-,-,-
O=C(Nc1cccc(C(F)(F)F)c1)c1ccc2nc(-c3ccco3)c(-c3ccco3)nc2c1,-,-,.,5.6µM,?,3.5µM
COc1ccc(NC(=O)/C(C#N)=C/c2ccc(Br)o2)cc1,52,22,-,-,-,-
CCn1nc(C(=O)NC2=NCCS2)c2ccccc2c1=O,-,-,?,-,.,-[11.4 µM]
Cc1ccc(/C(O)=C2\C(=O)C(=O)N(C)C2c2ccccc2[N+](=O)[O-])cc1 (stereo unspecified),.,36.9,-,-,-,-
CCN1CCN(Cc2ccc(NC(=O)c3cc(NC(=O)c4nccnc4N)cc(OC)c3)cc2C(F)(F)F)CC1,-,-,1.5µM,-,1.7µM,-
Cc1ccc(CN2C(=O)CN(C3CCC(C)CC3)C(=O)C2c2ccc(F)cc2)cc1 (stereo unspecified),.,.,.,.,.,-
CC(C)(C)c1ccc(C(=O)Nc2cccc(-n3cnnn3)c2)cc1,34.1,24.3,?,-,-,-
FC(F)(F)c1ccc2c(c1)ncc1c(-c3ccccc3)nn(-c3ccccc3)c12,.,.,.,.,.,-
Cc1cc(C(=O)COC(=O)c2ccc(NC(=O)CC#N)cc2)c(C)n1C1CC1,.,.,-,.,-,-
Clc1ccc2c(c1)C(C1=NCCN1)c1ccccc1CS2 (stereo unspecified),-,-,-,-,?,-
C=C(C)Cn1c(-c2ccc(OC)cc2)nc2ccccc21,-,-,-,-,-,-
COc1ccc(S(=O)(=O)N(C)C)cc1NC(=O)COC(=O)c1nn(C)c(=O)c2ccccc12,-,-,-,.,?,-
O=C(NCCc1ccccc1Cl)C1CCC(=O)N(C2CCCCCC2)C1 (stereo unspecified),-,-,-,-,-,-
O=C1Nc2ccc(Br)cc2C1=Nc1cccnc1,-,-,?,-,?,-
O=C(c1ccc(S(=O)(=O)Nc2ccccc2F)cc1)N1CCCC1,.,.,-,.,-,-
Cc1ccc(OCC(=O)Nc2ccc3c(c2)OCO3)c([N+](=O)[O-])n1,54,28,-,-,-,-
CCSc1c(C(=O)NC)ccc2c1C(=O)c1ccccc1C2=O,-,-,14.7µM,-,-,-
CCN(CC)C(=O)c1cccc(NC(=O)c2cc(C3CC3)nc3c2cnn3C(C)C)c1,.,.,5.22µM,.,?,-
N#CC1=C(SCC(=O)Nc2ccccc2)NC(=O)CC1c1ccc(O)cc1 (stereo unspecified),-,-,5.86µM,-,.,-
Cc1ccc(-n2ncc3c2ncn2c(C)nnc32)cc1C,62.9,29.5,?,-,-,-
SMILES,Shiga inhibitor,Cycloheximide cs,Pf growth 96h,NS1 inh,Pf growth 48h,Sm TGR block
CCOc1ccc(NC(=O)CSc2nc3ccccc3c(=O)n2CCC(=O)NC2CCCCC2)cc1,.,.,.,.,.,-
Cc1ccc(C)c(S(=O)(=O)c2c(C)cc(C)[nH]c2=O)c1,-,-,-,-,-,-
COc1cccc(NC(=O)C(=O)NCc2ccncc2)c1,78,29,-,-,-,.
O=C(NCC(c1ccco1)S(=O)(=O)c1cccs1)c1ccc(C(F)(F)F)cc1 (stereo unspecified),.,.,.,.,.,4.47µM
Cc1nc(Cl)c(N=Cc2cccc([N+](=O)[O-])c2)c(Cl)n1,-,-,-,-,-,-
CNC(=S)N/N=C/c1ccccc1Cl,-,-,-,-,-,-
CCOc1ccc(CNC(=O)c2cccc(NC(=O)N3CCSc4ncccc43)c2)cc1,.,.,.,.,.,-
CC(C)CC(OC(=O)c1nsc(Cl)c1Cl)C(=O)NC1CCCC1 (stereo unspecified),-,-,-,-,-,-
O=C(Nc1ccc(S(=O)(=O)N2CCCCC2)cc1)C1CCCCC1,-,-,?,-,?,-
Cc1csc(SCC(=O)Nc2cccc(C)c2C)n1,.,.,-,.,-,-
COc1cc(SC)ccc1C(=O)NNC(=O)c1cc(C)oc1C,.,.,-,.,-,-
COc1ccc(Nc2nc(-c3sc(C)nc3C)cs2)c(OC)c1,-,8.8,?,-,-,-
CCOC(=O)N1CCN(C(=O)c2noc3c2COc2ccccc2-3)CC1,-,20,?,-,-,-
C/C(=N\NC(=O)c1ccc(Cl)cc1)c1cccnc1,-,29,-,-,-,-
Cn1c(=O)n(C)c2cc(N3CCCCC3)c(NC(=O)c3cccc(Cl)c3)cc21,-,-,?,-,10.4µM,-
CC(C)(C)OC(=O)N/N=C\c1ccc([N+](=O)[O-])s1,81,58,-,.,?,?
CN(C(=O)c1cc2c(=O)n3ccccc3nc2n1C)c1ccccc1,.,.,.,.,.,-
Cc1ccccc1-n1nnnc1SCC(C)C,-,-,-,.,-,-
Nc1ccccc1-c1nnn(CC(=O)N2CCCc3ccccc32)n1,-,-,-,-,-,-
CCn1cc([N+](=O)[O-])c(=O)c2cc(F)c(N3CCOCC3)cc21,-,-,?,-,?,-
O=C(CN1C(=O)COc2ccc(S(=O)(=O)N3CCCC3)cc21)N1CCN(c2ccccc2F)CC1,.,.,.,.,.,-
N#Cc1c2c(c(NCCOCCO)n3c1nc1ccccc13)CCCC2,-,-,-,.,?,-
COc1cc(/C(C)=N/Nc2ccc(C(=O)O)cc2)cc(OC)c1OC,171,70,-,?,-,-
Cc1nn(C)c(C(=O)N/N=C/c2cccc3ccccc23)c1Cl,42.9,10.7,-,-,-,-
COC(=O)c1ccc(NC(=O)CSCc2ccccc2C)cc1,-,-,-,-,.,-
SMILES,Shiga inhibitor,Cycloheximide cs,Pf growth 96h,NS1 inh,Pf growth 48h,Sm TGR block
CCC[C@@H](O)c1cc2cc(OC)c(OC)cc2c(=O)o1,.,.,2.62µM,.,-,-
O=C(CN1CCc2cc3c(cc2C1)OCCCO3)Nc1ccc(S(=O)(=O)N2CCCC2)cc1,-,-,13µM,-,?,-
COC(Cn1c2c(c3cc(C)ccc31)CCCC2NCc1ccccc1)OC (stereo unspecified),-,-,?,-,?,3.98µM
CCc1cccc(NC(=O)c2sc3nc4n(c(=O)c3c2C)CCC4)c1,73,28,?,-,-,-
Nc1nc(NCC2CCCO2)nc(Nc2ccccc2)c1[N+](=O)[O-] (stereo unspecified),-,-,?,-,10.4µM,-
NC(=O)CSc1ccc(F)cc1,-,-,-,.,-,-
Cc1onc(-c2c(Cl)cccc2Cl)c1C(=O)c1ccccc1,-,-,?,-,-,-
O=C(CSC(=S)N1CCOCC1)c1cc2ccccc2oc1=O,-,-,?,-,?,-
CCOC(=O)/C(C#N)=C/Nc1ccccc1OC,43.1,25.2,-,-,-,-
COc1nc(NCc2cccnc2)nc(OC)n1,-,-,?,-,-,-
CN(C)c1ccc(NC2=C([N+](=O)[O-])CS(=O)(=O)C2)cc1,-,-,.,-,-,2.2µM

# From PubChem BioAssay
